# Experiments:
# Assay in all cases: DAPPL (digital affinity profiling via proximity ligation, sequencing); 10 mM Tris-HCl pH 7.5, 50 mM NaCl, 1 mM DTT, 4% glycerol, room temperature, 30 min; GST-TFs on glutathione beads, 16-mer random dsDNA library, 0.1% formaldehyde crosslink after washing; high values mean tight binding
# Conditions in all cases: protein: recombinant; tags: N-terminal GST; dsDNA, one strand shown
# FLI1 = target: T1, FLI1 (Homo sapiens, UniProt Q01543 1-452)
# T1 sequence: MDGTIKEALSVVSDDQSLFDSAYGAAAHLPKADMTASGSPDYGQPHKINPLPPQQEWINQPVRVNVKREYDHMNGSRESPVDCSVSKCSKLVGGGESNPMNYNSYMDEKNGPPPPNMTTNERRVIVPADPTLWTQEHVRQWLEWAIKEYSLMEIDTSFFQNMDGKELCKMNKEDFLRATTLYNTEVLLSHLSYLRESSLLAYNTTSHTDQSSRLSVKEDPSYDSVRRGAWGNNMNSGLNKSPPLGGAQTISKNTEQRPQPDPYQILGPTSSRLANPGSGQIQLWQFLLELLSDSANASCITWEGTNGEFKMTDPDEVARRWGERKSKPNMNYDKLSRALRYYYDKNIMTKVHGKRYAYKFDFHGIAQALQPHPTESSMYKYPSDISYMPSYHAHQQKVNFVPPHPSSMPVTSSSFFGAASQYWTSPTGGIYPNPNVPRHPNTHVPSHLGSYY
# Procedure, shortened: (§1)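 After expression in yeast as GST fusions, human transcription factors were bound to glutathione beads, DNA-barcoded and mixed with a tag-only sample. The pools were incubated with 200 nmole of a 16-mer random double-stranded DNA library in Tris/NaCl/DTT/glycerol buffer (30 min, room temperature), washed and crosslinked with 0.1% formaldehyde. Proximity ligation with BsaI/T4 ligase ran for 1 h at 37 °C, before PCR amplification and sequencing on an Illumina NextSeq500. Binding signal is a hexamer's read frequency for a factor divided by its frequency for the tag-only sample.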
# GABPA = target: T2, GABPA (Homo sapiens, UniProt Q06546 1-454)
# T2 sequence: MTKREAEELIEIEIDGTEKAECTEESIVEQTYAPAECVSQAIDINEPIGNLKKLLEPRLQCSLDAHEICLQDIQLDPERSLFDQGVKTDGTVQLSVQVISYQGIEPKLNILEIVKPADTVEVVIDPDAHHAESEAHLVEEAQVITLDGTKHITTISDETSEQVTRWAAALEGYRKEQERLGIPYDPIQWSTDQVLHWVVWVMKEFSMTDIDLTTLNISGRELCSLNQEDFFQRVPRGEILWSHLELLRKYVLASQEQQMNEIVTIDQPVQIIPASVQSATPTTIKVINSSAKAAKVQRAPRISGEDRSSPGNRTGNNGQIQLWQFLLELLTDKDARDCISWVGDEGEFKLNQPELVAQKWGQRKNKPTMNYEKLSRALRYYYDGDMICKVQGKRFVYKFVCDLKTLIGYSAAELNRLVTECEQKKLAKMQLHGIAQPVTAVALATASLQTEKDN
# Procedure, shortened: as §1
# ERG = target: T3, ERG (Homo sapiens, UniProt P11308 1-479)
# T3 sequence: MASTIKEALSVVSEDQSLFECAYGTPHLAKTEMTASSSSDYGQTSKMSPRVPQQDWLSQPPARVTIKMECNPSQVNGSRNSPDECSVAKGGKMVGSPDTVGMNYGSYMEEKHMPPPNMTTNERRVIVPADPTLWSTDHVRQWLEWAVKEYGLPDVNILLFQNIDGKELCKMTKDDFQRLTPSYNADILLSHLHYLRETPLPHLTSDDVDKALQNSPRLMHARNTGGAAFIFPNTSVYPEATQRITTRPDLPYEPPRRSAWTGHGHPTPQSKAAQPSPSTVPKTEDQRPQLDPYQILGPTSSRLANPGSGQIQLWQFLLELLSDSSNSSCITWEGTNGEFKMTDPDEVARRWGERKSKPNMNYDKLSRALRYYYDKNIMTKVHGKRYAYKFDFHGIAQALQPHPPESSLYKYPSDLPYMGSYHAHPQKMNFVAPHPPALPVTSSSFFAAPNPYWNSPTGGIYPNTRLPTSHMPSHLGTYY
# Procedure, shortened: as §1
# ELF1 = ELF1 (Homo sapiens, UniProt P32519 1-619)
# Sequence of ELF1 (P32519 whole entry): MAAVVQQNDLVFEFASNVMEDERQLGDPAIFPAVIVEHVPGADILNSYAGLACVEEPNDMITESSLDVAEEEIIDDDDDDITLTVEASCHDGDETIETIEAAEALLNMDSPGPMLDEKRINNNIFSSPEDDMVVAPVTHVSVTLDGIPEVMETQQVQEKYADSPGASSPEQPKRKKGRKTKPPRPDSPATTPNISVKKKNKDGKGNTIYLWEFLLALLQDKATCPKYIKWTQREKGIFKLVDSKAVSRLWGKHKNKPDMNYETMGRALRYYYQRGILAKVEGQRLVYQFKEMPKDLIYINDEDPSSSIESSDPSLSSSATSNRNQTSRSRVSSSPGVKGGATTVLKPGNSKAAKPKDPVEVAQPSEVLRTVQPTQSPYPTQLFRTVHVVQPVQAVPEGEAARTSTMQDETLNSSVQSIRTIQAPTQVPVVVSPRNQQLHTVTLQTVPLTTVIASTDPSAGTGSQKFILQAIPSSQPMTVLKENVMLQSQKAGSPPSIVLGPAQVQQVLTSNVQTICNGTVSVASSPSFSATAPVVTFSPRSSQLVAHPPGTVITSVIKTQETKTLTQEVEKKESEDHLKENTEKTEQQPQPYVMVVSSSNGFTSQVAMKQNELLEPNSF
# Procedure, shortened: as §1
# EHF = target: T4, EHF (Homo sapiens, UniProt Q9NZC4 1-300)
# T4 sequence: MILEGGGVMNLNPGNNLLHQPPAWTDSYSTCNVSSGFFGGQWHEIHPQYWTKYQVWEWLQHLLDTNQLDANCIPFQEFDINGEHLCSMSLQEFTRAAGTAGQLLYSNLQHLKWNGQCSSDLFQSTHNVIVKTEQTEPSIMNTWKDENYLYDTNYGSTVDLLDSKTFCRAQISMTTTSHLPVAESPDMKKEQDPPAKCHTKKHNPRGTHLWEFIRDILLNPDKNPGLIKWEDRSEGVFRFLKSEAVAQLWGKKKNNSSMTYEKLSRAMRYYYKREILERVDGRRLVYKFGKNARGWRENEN
# Procedure, shortened: as §1
# SPI1 = SPI1 (Homo sapiens, UniProt P17947 1-270)
# Procedure, shortened: as §1
# SPIB = SPIB (Homo sapiens, UniProt Q01892 1-262)
# Sequence of SPIB (Q01892 whole entry): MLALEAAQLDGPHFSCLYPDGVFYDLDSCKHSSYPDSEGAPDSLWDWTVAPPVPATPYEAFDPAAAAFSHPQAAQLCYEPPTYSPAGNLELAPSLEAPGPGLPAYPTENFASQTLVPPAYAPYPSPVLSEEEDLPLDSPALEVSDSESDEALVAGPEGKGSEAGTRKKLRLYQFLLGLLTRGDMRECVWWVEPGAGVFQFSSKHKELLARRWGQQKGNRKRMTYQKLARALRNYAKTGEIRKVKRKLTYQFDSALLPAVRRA
# Procedure, shortened: as §1
# ELK3 = target: T5, ELK3 (Homo sapiens, UniProt P41970 1-407)
# T5 sequence: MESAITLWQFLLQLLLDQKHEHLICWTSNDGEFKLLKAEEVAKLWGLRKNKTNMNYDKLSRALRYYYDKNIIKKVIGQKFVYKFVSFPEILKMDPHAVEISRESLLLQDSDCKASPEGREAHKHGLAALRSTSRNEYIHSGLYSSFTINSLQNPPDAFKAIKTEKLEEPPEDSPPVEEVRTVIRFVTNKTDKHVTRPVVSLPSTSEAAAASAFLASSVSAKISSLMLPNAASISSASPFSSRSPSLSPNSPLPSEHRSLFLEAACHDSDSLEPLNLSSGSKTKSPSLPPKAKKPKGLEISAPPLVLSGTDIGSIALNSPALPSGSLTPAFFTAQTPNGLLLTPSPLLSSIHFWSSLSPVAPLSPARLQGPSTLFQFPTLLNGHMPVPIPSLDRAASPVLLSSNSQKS
# Procedure, shortened: as §1
# FEV = target: T6, FEV (Homo sapiens, UniProt Q99581 1-238)
# T6 sequence: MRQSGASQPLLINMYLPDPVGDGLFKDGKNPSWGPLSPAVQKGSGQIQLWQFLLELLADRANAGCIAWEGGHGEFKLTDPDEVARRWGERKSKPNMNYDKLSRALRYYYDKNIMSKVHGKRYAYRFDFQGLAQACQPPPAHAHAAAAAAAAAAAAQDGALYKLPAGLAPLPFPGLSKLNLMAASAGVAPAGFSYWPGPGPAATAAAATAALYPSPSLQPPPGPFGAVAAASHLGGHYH
# Procedure, shortened: as §1
# ETV5 = ETV5 (Homo sapiens, UniProt P41161 1-510)
# Sequence of ETV5 (P41161 whole entry): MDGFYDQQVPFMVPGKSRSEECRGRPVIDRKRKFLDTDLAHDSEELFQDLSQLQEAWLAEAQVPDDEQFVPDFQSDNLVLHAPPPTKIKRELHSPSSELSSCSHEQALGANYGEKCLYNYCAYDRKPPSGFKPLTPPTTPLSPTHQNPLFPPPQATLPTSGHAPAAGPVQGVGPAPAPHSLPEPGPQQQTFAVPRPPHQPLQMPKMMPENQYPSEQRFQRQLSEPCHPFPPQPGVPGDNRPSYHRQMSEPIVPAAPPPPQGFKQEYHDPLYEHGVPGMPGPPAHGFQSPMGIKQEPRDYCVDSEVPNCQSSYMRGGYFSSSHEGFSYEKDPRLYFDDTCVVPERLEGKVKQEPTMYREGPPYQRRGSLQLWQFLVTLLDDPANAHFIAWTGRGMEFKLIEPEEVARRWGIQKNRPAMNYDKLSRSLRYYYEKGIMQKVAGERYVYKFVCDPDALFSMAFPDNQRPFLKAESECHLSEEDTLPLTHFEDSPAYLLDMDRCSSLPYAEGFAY
# Procedure, shortened: as §1
# SPIC = target: T7, SPIC (Homo sapiens, UniProt Q8N5J4 1-248)
# T7 sequence: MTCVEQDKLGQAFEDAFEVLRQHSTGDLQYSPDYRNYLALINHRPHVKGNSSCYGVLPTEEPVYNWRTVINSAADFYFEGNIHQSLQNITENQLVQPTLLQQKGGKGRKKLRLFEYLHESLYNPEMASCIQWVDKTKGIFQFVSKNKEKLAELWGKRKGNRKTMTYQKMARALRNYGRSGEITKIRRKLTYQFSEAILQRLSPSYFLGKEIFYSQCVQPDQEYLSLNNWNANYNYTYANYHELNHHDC
# Procedure, shortened: as §1
# ELF4 = ELF4 (Homo sapiens, UniProt Q99607 1-663)
# Sequence of ELF4 (Q99607 whole entry): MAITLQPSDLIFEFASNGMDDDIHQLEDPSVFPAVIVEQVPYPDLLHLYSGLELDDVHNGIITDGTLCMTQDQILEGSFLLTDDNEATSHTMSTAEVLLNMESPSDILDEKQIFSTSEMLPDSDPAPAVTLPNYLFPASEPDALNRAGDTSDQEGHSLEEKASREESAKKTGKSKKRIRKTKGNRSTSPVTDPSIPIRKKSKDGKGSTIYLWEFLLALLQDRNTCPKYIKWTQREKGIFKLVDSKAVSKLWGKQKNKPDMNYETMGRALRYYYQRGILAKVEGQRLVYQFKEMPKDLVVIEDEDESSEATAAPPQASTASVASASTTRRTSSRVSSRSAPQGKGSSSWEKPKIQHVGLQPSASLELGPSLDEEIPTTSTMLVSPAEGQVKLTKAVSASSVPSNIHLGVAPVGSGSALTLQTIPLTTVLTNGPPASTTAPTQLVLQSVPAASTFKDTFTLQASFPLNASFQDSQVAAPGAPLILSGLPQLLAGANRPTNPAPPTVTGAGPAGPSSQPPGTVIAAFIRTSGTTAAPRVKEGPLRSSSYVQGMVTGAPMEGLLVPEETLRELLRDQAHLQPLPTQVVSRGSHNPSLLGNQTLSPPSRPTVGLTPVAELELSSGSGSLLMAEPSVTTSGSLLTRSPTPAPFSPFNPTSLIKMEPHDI
# Procedure, shortened: as §1
# ERF = target: T8, ERF (Homo sapiens, UniProt P50548 1-548)
# T8 sequence: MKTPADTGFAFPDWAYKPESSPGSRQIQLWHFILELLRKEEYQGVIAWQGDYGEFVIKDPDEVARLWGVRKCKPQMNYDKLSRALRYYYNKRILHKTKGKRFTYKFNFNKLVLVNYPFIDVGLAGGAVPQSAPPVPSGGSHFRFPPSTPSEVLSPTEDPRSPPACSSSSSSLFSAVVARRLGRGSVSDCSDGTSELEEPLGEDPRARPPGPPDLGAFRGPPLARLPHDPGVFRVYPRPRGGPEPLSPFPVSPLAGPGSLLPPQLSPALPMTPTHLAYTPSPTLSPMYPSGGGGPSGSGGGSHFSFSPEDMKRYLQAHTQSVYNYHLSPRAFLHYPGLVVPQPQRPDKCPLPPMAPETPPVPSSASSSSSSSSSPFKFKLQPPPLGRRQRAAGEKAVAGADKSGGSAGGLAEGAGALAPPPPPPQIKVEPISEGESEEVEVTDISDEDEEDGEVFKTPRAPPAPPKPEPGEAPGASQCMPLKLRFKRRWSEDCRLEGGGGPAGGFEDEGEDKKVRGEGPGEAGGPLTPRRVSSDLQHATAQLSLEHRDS
# Procedure, shortened: as §1
# ETV3L = target: T9, ETV3L (Homo sapiens, UniProt Q6ZN32 1-361)
# T9 sequence: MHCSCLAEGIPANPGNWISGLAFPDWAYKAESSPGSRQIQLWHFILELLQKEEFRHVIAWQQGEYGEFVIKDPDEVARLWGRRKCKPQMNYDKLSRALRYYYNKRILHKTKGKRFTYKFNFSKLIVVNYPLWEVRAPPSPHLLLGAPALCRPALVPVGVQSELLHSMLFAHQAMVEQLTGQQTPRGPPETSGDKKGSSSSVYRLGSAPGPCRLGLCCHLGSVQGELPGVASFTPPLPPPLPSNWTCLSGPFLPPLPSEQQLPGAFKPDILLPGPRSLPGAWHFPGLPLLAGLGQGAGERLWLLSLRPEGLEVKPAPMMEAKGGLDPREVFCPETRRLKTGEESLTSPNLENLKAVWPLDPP
# Procedure, shortened: as §1
# ETS2 = target: T10, ETS2 (Homo sapiens, UniProt P15036 1-469)
# T10 sequence: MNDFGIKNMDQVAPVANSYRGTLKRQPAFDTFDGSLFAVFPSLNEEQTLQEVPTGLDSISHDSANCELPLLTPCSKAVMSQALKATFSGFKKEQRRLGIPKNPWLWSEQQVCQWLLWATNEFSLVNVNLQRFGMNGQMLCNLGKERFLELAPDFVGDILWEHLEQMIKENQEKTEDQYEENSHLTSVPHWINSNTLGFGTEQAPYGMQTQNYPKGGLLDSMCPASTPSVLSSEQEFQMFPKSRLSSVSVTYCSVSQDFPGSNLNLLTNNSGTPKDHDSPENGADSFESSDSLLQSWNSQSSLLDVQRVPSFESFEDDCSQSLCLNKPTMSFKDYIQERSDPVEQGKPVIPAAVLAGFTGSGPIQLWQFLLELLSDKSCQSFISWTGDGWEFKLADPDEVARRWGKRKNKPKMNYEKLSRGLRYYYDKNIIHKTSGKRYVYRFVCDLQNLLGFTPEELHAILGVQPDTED
# Procedure, shortened: as §1
# ETV6 = ETV6 (Homo sapiens, UniProt P41212 1-452)
# Sequence of ETV6 (P41212 whole entry): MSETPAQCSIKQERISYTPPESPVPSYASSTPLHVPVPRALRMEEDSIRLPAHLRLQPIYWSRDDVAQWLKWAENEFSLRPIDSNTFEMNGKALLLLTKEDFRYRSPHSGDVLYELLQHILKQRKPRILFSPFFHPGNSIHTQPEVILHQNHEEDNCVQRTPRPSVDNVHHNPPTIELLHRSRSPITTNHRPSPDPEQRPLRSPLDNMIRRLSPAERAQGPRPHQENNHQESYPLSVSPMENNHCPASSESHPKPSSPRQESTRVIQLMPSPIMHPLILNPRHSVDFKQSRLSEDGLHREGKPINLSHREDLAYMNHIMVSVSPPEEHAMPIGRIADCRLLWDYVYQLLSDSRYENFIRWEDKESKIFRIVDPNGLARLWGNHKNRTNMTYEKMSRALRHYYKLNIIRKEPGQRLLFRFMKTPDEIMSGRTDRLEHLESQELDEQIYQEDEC
# Procedure, shortened: as §1
sequence,measurement,setting,value
CAGCTA,binding signal,FLI1,"1.1 fold enrichment (6-mer frequency, TF over GST control)"
same,binding signal,GABPA,"1.06 fold enrichment (6-mer frequency, TF over GST control)"
same,binding signal,ERG,"1.03 fold enrichment (6-mer frequency, TF over GST control)"
same,binding signal,ELF1,"1.07 fold enrichment (6-mer frequency, TF over GST control)"
same,binding signal,EHF,"1.05 fold enrichment (6-mer frequency, TF over GST control)"
same,binding signal,SPI1,"1.03 fold enrichment (6-mer frequency, TF over GST control)"
same,binding signal,SPIB,"1.04 fold enrichment (6-mer frequency, TF over GST control)"
same,binding signal,ELK3,"1.02 fold enrichment (6-mer frequency, TF over GST control)"
same,binding signal,FEV,"1.02 fold enrichment (6-mer frequency, TF over GST control)"
same,binding signal,ETV5,"1.01 fold enrichment (6-mer frequency, TF over GST control)"
same,binding signal,SPIC,"1.07 fold enrichment (6-mer frequency, TF over GST control)"
same,binding signal,ELF4,"1.03 fold enrichment (6-mer frequency, TF over GST control)"
same,binding signal,ERF,"1.08 fold enrichment (6-mer frequency, TF over GST control)"
same,binding signal,ETV3L,"1.05 fold enrichment (6-mer frequency, TF over GST control)"
same,binding signal,ETS2,"1.06 fold enrichment (6-mer frequency, TF over GST control)"
same,binding signal,ETV6,"1.01 fold enrichment (6-mer frequency, TF over GST control)"
